From PubChem BioAssay AID493005 (National Center for Advancing Translational Sciences (NCATS), 2010)
The whole screen tested about 340,000 compounds, of which fewer than 10 were called active. Calls follow the shape of the dose curve; as a rule, active = well fitted inhibition curve with a large enough effect in the main read-out, with a control signal flat (not every such curve was filed as active); inconclusive = small, poorly fitted or top-dose-only effect, or effect the other way, or a change in a side signal; inactive = no such curve, though single readings can be large or run the other way. The list is a sample of the results.

target: Tumor susceptibility gene 101 protein (Homo sapiens) (UniProt Q99816); experiment: qHTS Assay for Iinhibitors of HIV-1 Budding by Blocking the Interaction of PTAP/TSG101; settings: Fluorescence polarization, FITC-PTAP peptide / Tsg101 binding; series mostly up to 115 µM
Sequence (Q99816 whole entry, looked up): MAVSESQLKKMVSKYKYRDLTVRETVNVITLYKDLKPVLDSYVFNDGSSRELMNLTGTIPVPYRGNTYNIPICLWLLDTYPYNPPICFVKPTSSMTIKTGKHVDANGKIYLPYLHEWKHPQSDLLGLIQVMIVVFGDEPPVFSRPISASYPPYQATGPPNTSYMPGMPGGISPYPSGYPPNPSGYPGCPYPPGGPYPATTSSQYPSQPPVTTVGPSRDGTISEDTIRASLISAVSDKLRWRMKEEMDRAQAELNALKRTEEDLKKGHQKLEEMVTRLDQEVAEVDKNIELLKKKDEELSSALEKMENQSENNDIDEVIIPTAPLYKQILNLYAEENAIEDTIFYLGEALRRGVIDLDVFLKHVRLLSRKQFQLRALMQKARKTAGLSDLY
Description: NIH Molecular Libraries Probe Production Network [MLPCN] NIH Chemical Genomics Center [NCGC] MLPCN Grant: 1 R03 MH087464-01A1 PI Name: Dr. Eric Freed, NCI NCGC Assay Overview: Stages of the HIV-1 replication cycle, specifically virus assembly and release, provide underexploited targets for the development of novel antiviral inhibitors. The late stages of HIV-1 replication are mediated by the Gag precursor protein, Pr55Gag. Expression of Pr55Gag is both necessary and sufficient for the production of virus-like particles from Gag-expressing cells. The Gag protein hijacks key host proteins involved in endocytic machinery of the host cell to promote endosomal processing and viral budding. The budding process requires a direct interaction between a […] (PTAP) motif in the p6 domain of Gag and the cellular endosomal sorting protein known as Tsg101. In this way, the Gag PTAP motif promotes the host cells to recruit viral particles to the plasma membrane where the new viral particles are released, effectively turning the host cells into viral factories. A fluorescence anisotropy assay has been developed to quantitatively measure the PTAP-Tsg101 interaction which can be used to screen for inhibitors of this interaction.
NCGC Assay Protocol Summary: Two uL of the Tsg101 binding domain in buffer (10 mM HEPES pH 7.5; 0.15 M NaCl, 0.01% Tween 20; 3 mM EDTA;0.1 mM TCEP) was dispensed into Greiner black MB 1536-well plates (final concentration 10 uM). Then, 23 nL of compounds or DMSO were delivered to each well using a pin tool. Finally, 2 uL of a FITC-labeled peptide containing the PTAP motif (1) in the same buffer was dispensed (50 nM final concentration) and the binding was allowed to proceed for 20 min. at r.t. Fluorescent polarization was determined using FITC excitation and polarized emission filters on a Perkin Elmer Viewlux. Keywords: Tsg101, PTAP, Gag, HIV, fluorescent polarization, MLSMR, MLPCN, NIH Roadmap, qHTS, NCGC

SMILES	outcome
O=[N+]([O-])c1ccc(C=Nc2ccc(Cl)cc2Cl)s1	inactive
CCOC(=O)c1nnn(-c2nonc2-n2cccc2)c1CN1CCC(C(=O)OCC)CC1	inactive
C=CCc1cccc2cc(C(=O)Nc3ccc(NC(C)=O)cc3)c(=O)oc12	inactive
CCOC(=O)[C@@H]1[C@H]2COc3cc(OC)ccc3[C@H]2N2C(=O)N(c3ccc(F)cc3)C(=O)[C@]12C	inactive
O=C(Cc1ccccc1)Nc1c(Cl)ccc2nsnc12	inactive
CC(=O)c1ccc(NC(=O)C2CC(=O)Nc3nc4ccccc4n32)cc1 (stereo unspecified)	inactive
CCOc1ccc(NC(=O)C/C(C)=N/NC(=O)Cc2cccs2)cc1	inactive
CN(CC(=O)NCCN1CCOCC1)S(=O)(=O)c1ccc(F)cc1	inactive
C/C(=N\NC(=O)CCn1nc(C)cc1C)C(C)(C)C	inactive
O=C(Cc1ccc(NC(=O)C2CCCN(C(=O)CCc3ccccc3)C2)cc1)Nc1ccc(C(=O)N2CCOCC2)cc1 (stereo unspecified)	inactive
COc1ccc(-c2nc3c(s2)CCc2onc(-c4ccc(OC)cc4)c2-3)cc1	inactive
CC(=O)Nc1ccc(S(=O)(=O)N(CCc2ccccc2)CC(=O)N/N=C/c2ccc(C(=O)O)cc2)cc1	inactive
COc1cc(Cl)ccc1OCc1cc(C(=O)N(C)CCc2c(C)n[nH]c2C)no1	inactive
CC(C)C[C@H](NC(=O)C1CC(=O)N(c2ccc3c(c2)OCCO3)C1)C(=O)NC1CCCC1 (stereo partly specified)	inactive
COc1ccc(Cl)cc1NC(=O)CN(C)C(=O)CCCc1c[nH]c2ccccc12	inactive
CC(C)CC(CC(C)C)=NNC(=O)c1ccc(CSc2nncn2C)cc1	inactive
O=C(c1cc(-c2ccco2)nc2ccccc12)N(Cc1nnc(-c2ccc(Cl)cc2)o1)C1CC1	inactive
CN(CC(=O)Nc1ccc(Cl)c(C(F)(F)F)c1)C(=O)CCC(=O)c1ccccc1	inactive
Cn1ncc(N2CCN(S(=O)(=O)c3ccc(Br)cc3)CC2)c(Cl)c1=O	inactive
CC(C)OP(=O)(OC(C)C)C(Nc1ccccc1)c1cccc([N+](=O)[O-])c1 (stereo unspecified)	inactive
CC(=O)N(c1ccc2oc(=O)sc2c1)S(=O)(=O)c1ccc(C)cc1	inactive
Clc1ccc(C[n+]2cc(-c3ccc(Cl)cc3)n3c2CCC3)cc1	inactive
COC(=O)[C@@H]1C[C@@]2(O)[C@@H](O)[C@@H](O)[C@@H](O)C[C@H]2N1Cc1ccc(C)s1	inactive
COc1ccccc1NS(=O)(=O)c1ccc(C)c(C(=O)NNC(=O)c2csc(N3CCOCC3)n2)c1	inactive
CC(=O)OC1CCC2C3CCC4=C(CC(F)C(=O)C4)C3CCC12C (stereo unspecified)	inactive
Cc1ccc(S(=O)(=O)N2CCCC2C(=O)NCc2ccco2)cc1 (stereo unspecified)	inactive
